This note sets out measurements from PubChem BioAssay AID720517 (National Center for Advancing Translational Sciences (NCATS), 2013).

Each structure is given as a SMILES string. Inconclusive results are not listed. Entries that show only a call come without a potency. The source made the active and inactive calls. Calls come from the whole dose curve; as a rule, active = well fitted activation curve with a large enough effect; inconclusive = small, poorly fitted or top-dose-only effect; inactive = flat fitted curve, though single readings scatter.
Potency is the fitted concentration of half-maximal effect.

The test can be described thus: qHTS for Inhibitors of Cell Surface uPA Generation: FP59 Counterscreen for Cherry-picked Compounds. Particulars: FP59 anthrax toxin cytotoxicity counterscreen, cells; series mostly up to 115 µM. (In general: qHTS replaces the single test concentration by a dilution series.)
As for `COc1cccc(CNC(=O)C2CCCN(S(=O)(=O)c3ccc4c(c3)C(C)(C)C(=O)N4C)C2)c1` (stereo unspecified), the Potency entry was “inactive”.

For the compound `COc1ccc(/C=N/NC(=O)COc2ccc3ccccc3c2)c(C(=O)O)c1OC`, the Potency entry is “inactive”.

For `CC(=O)Oc1ccc(OC(C)=O)c(SCCCCCCl)c1`, the Potency entry is “inactive”.

Take `O=S(=O)(NCCc1ccccc1F)c1cccc(S(=O)(=O)N2CCOCC2)c1`: the Potency result is “inactive”.

As to `CN(C)c1ccc(S(=O)(=O)N2CCC(Cc3ccccc3)CC2)cn1`, the Potency result was “inactive”.

As for `O=C(c1cccc(F)c1)N1CCN(Cc2cccc(Br)c2)CC1`, the Potency result is “inactive”.

As for `O=C1C=CC(O)(c2cc(=O)c3c(O)cc(O)cc3o2)C=C1`, the Potency was 14.7 µM (active).

On to `N/C(=N/OC(=O)c1ccccc1F)c1nonc1N`, for which the Potency entry was “inactive”.

Consider `CCn1nc(C)c(CNC(=O)C2CCC(=O)N(CCc3ccc(OC)cc3)C2)c1C` (stereo unspecified), for which the Potency result is “inactive”.

For `COc1cc(CCC(=O)OCC(=O)Nc2ccc(C)cc2Br)cc(OC)c1OC`, the Potency entry was “inactive”.

In the case of `O=C(NCc1ccco1)/C(=C\c1cccs1)NC(=O)c1ccccc1`, the Potency entry is “inactive”.

On to `Cc1cc(C)c(NC(=O)Cn2nnc(C(=O)NCc3ccc4c(c3)OCO4)c2N)c(C)c1`, for which the Potency result is “inactive”.

With `CCOc1ccc(Cl)cc1/C=N/NC(=O)c1ccccc1`, the Potency result is “inactive”.

For `O=[N+]([O-])c1ccccc1C=NNC(=S)NN=Cc1ccccc1[N+](=O)[O-]`, the Potency entry is “inactive”.

Regarding `Cn1c(=O)n(CC(=O)O)c(=O)c2c1nc1n2CCCN1CCc1ccccc1`, the Potency result is “inactive”.

As to `CCN(C(=O)CSc1ncnc2sccc12)c1c(N)n(Cc2ccccc2)c(=O)[nH]c1=O`, the Potency entry is “inactive”.

Regarding `CCOc1cc(C(=S)N2CCOCC2)ccc1OC(=O)c1cccc(C)c1`, the Potency entry was “inactive”.

Turning to `COc1ccc2c(ccn2S(=O)(=O)c2ccccc2)c1`, the Potency result was “inactive”.

Take `OCCN(Cc1ccccc1)CC(O)COc1ccc2c(c1)OCO2` (stereo unspecified): the Potency entry was “inactive”.

`COc1ccc(-c2cc(-c3ccccc3)nc3ncnn23)cc1`: the Potency entry is “inactive”.

On to `COc1cccc(-n2c(SCC(=O)Nc3cc(C)on3)nc3c([nH]c4ccccc43)c2=O)c1`, for which the Potency result is “inactive”.
